HTT prom inh: Primary qHTS for Identification of Small Molecule Inhibitors of Huntingtin Promoter Activity; AID 1508623, 2021; actives 0.93% (n = 48,000); Potency, µM (highest dose often 57.5 µM), inactives show top-dose activity change, negative = inhibition, usual class: inhibitors; HEK293 HTT promoter firefly luciferase reporter, 24 h; further: potency means the concentration at half of the fitted maximal effect; nearly all actives have a fitted effect of over 50% in size
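Luminescence was read after Dual-Glo reagent and a 10 min room-temperature incubation. Values were normalized to vehicle (0% activity) and zero RLU (-100% activity). Reporter HEK293 cells had been exposed to compounds (up to 57.5 uM final) for 24 h.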
GALC G270D up: A Novel Cell-Based Assay to Identify Small Molecules for B -Galactocerebrosidase | P54803 | 145M-Twi-hGALC-G270D cells (Twitcher mouse brain line with human GALC G270D), HMU-beta-Gal fluorescence, 48 h | Potency, µM (doses to about 57.5 µM), usual class: activators | actives 0.1% (n = 45,000) | AID 1159614, 2016; further: potency means the concentration at half of the fitted maximal effect; 0% is about no effect; nearly all actives have a fitted effect of over 65% in size
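Mutant human GALC (G270D), stably expressed in a Twitcher mouse brain cell line lacking endogenous GALC, is measured in live-treated cells via 6-hexadecanoylamino-4-methylumbelliferyl-β-galactoside hydrolysis (0.1 mM final, pH 5.2) with fluorescent detection.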
NTMT1 inh: Primary qHTS for Inhibitors of N-terminal methyltransferase 1 (NTMT1): MTaseGlo Assay; actives 2.5% (n = 59,000); Potency, µM (highest dose often 114 µM), inactives show at the highest dose activity change, negative = inhibition, usual class: inhibitors; NTMT1 MTase-Glo SAH luminescence, purified enzyme; N-terminal Xaa-Pro-Lys N-methyltransferase 1 (Homo sapiens), Q9BV86;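 further: potency means the concentration at half of the fitted maximal effect; plate controls were DMSO vehicle for no effect and no enzyme for full effect; nearly all actives have a fitted effect of over 65% in size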
Target sequence (Q9BV86 whole entry, looked up): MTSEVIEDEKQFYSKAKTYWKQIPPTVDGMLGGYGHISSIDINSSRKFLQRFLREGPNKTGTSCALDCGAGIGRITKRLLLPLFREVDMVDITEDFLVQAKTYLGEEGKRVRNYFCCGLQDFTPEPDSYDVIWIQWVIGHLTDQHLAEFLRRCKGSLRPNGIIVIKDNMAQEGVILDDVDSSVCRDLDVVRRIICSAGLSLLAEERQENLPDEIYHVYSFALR
DRV1 agonist: qHTS for Agonists of Human Resolvin D1 Receptor DRV1 | CHO-K1 GPR32 beta-arrestin PathHunter luminescence, 90 min; zero percent set by DMSO-only wells | activation, % at 76.9 µM | actives 2.5% (n = 48,000) | AID 1346428, 2018;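 active means activation of at least 60% and not above a set upper limit, about 1 call in 100 departs from these limits; inconclusive means activation of 40% to 60%, or above that upper limit; inactive means activation under 40%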; further: 0% is about no effect
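Readings come from a cell-based beta-arrestin complementation format: CHO-K1 GPR32 stable cells (2,500/well) treated 90 min with compounds, then beta-Gal substrate added for 1 h before chemiluminescence imaging.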
HTT-AS promoter: Primary qHTS for Identification of Small Molecule Activators of Huntingtin-Antisense Promoter Activity; HEK293 HTT-AS promoter firefly luciferase reporter, 24 h; response scale: percent change from vehicle, -100% = no light; actives 0.24% (n = 48,000); Potency, µM (top dose mostly 57.5 µM), for the others: top-dose activity change, positive = activation, usual class: activators; further: potency means the concentration at half of the fitted maximal effect; nearly all actives have a fitted effect of over 55% in size
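Firefly luciferase signal from promoter-reporter HEK293 cells was scaled between vehicle (0%) and zero RLU (-100%). Compounds were tested at final concentrations of up to 57.5 uM over 24 h at 37 degrees C. PTC124 at 50 uM final served as control inhibitor.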
FH mod: Identification of activators of human fumarate hydratase by quantitative high-throughput screening; Fumarate hydratase, mitochondrial (Homo sapiens), P07954; FH coupled MDH/diaphorase resazurin fluorescence, 15 min; Potency, µM (top dose mostly 79.9 µM), for the others: top-dose activity change, negative = inhibition, hits mostly inhibitors; actives 0.22% (n = 54,000); further: potency means the concentration at half of the fitted maximal effect; on the % scale 0 is the no-effect control and ±100 the full control effect; the screen sought activators but most active calls are inhibition curves; nearly all actives have a fitted effect of over 45% in size
Target sequence (P07954 whole entry, looked up): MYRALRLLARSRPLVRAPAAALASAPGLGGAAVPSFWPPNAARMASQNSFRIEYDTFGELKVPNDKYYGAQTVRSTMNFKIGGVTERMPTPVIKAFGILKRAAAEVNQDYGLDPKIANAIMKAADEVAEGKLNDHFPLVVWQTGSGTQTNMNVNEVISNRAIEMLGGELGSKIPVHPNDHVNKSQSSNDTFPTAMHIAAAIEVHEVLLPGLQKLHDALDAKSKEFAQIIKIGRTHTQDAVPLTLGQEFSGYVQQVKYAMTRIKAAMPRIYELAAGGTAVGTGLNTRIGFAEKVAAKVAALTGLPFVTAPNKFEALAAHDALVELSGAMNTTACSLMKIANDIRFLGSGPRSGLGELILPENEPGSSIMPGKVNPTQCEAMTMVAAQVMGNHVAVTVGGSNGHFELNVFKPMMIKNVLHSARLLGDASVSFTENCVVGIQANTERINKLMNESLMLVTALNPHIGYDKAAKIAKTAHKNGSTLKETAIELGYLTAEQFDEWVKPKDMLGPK
The depositor's hits bear a star; i = inactive; ? = inconclusive; . = no result given; ! = a repeat was not active; [ ] = remark or other dose. A selection: hits, their analogues and other compounds. The true share with any hit is near 4.7%. Unless noted, the call rests on the fitted dose curve; in most records, active means well fitted curve in the direction sought with a large enough effect; inconclusive means small, poorly fitted or top-dose-only effect, or another doubt; inactive means no such curve, though single readings can be large; an effect the other way counts as inactive or inconclusive.

SMILES	HTT prom inh	GALC G270D up	NTMT1 inh	DRV1 agonist	HTT-AS promoter	FH mod
Cc1c(P(=S)(c2ccccc2)c2ccccc2)[n+]2ccccc2n1C	.	.	15.8µM*!	.	.	.
Nc1ccn(CC(CO)OCP(=O)(O)O)c(=O)n1 (stereo not drawn)	.	.	17.2%	.	.	-1.0%
COC1C(O)C(C)OC(OC2C(CO)O[C@@H](O[C@@H]3CC4CCC5C(CC[C@]6(C)[C@@H](C7=CC(=O)OC7)CC[C@]56O)[C@@]4(C)[C@H](O)C3)C(O)C2O)C1O (stereo partly drawn)	.	.	7.3%[12.6 µM]	.	.	15.6%[20.6 µM]
CC[C@@H]1C[C@H]2CC[C@H](O2)[C@H](C)C(=O)O[C@@H](C)C[C@@H]2CC[C@@H](O2)[C@@H](C)C(=O)O[C@H](CC)C[C@H]2CC[C@H](O2)[C@H](C)C(=O)O[C@@H](C)C[C@@H]2CC[C@@H](O2)[C@@H](C)C(=O)O1	.	.	?	.	.	-12.3%[20.6 µM]
C[C@]12CC[C@H]3[C@@H](CCC4=CC(=O)CC[C@@H]43)[C@@H]1CC[C@@H]2O	2.8%	i	?	-2.6	-17.2%	-2.1%[53.3 µM]
CCc1ccc(NC(=O)Cn2c(=O)oc3cc(S(=O)(=O)NCc4ccccc4)ccc32)cc1	?	i[11.5 µM]	3.5%	73.3*	-38.1%	-0.8%
O=S(=O)(c1ccccc1F)N1CCOc2c(N3CCNCC3)cccc21	.	.	-0.8%[57.5 µM]	.	.	3.4%
CO[C@H]1[C@H](O)[C@H](O[C@H]2CC[C@]3(C=O)C4CC[C@]5(C)[C@H](C6=CC(=O)OC6)CC[C@]5(O)C4CC[C@@H]3C2)O[C@@H](C)[C@@H]1O (stereo partly drawn)	.	.	-0.5%[29.8 µM]	.	.	-1.1%[53.3 µM]
CCCNC(=O)c1cnn2c(C)c(Cc3c(C)cc(C)cc3C)c(C)nc12	5.01µM*	i	4.8%	-2.5	-47.4%	-12.6%
ClC1=C(Cl)[C@]2(Cl)[C@@H]3[C@@H]4C[C@@H]([C@H]5O[C@@H]45)[C@@H]3[C@@]1(Cl)C2(Cl)Cl	1.6%[116 µM]	i	32.2%	112.9*	-14.2%[116 µM]	-6.2%
[Cl][In]([Cl])[Cl]	-12.7%[116 µM]	i	3.16µM*	33.0	-17.9%[116 µM]	-9.1%
COCC1OC(=O)c2coc3c2C1(C)C1=C(C3=O)C2CCC(=O)C2(C)CC1OC(C)=O (stereo not drawn)	.	.	-7.8%	.	.	-3.9%
O=C(Cn1c(=O)oc2cc(S(=O)(=O)N3CCCCCC3)ccc21)NCc1ccccc1Cl	?	i	19.1%	38.3	-54.5%	-13.5%
CN(N=O)c1cc(O)ccc1O	.	.	.	23.7	.	2.24µM*
CC1Oc2cc3c(-c4c(O)cc(O)c5c(O)c6c(cc45)OC(C)C(C)C6=O)c(O)cc(O)c3c(O)c2C(=O)C1C (stereo not drawn)	.	.	17.8µM*	.	.	?
CCOC(=O)c1c(C(C#N)=CN)c2ccc(Cl)c(Cl)c2n1C	-23.3%	.	79.4µM*	.	-17.2%	10.6%[53.3 µM]
CN1C(=O)N(c2ccc(C#N)c(C(F)(F)F)c2)C(=O)[C@]1(CO)c1ccccc1	.	.	-5.5%[57.5 µM]	.	.	-2.5%
Cc1ccc2c(c1)[C@H]1CN(C)CC[C@H]1N2C(=O)CSc1nnnn1-c1ccc(Cl)cc1	.	.	4.3%[57.5 µM]	.	.	3.5%
O=C(Nc1nc2ccccc2s1)c1cccn(Cc2ccccc2)c1=O	?	i	-1.0%	-3.0	-41.3%	-4.2%
N#C/C(=C/c1ccc(O)c(O)c1)C(N)=S	.	.	?	-46.0	.	12.6µM*!
C=CC(C)(O)CC/C=C(\C)C(=O)O[C@H]1[C@H](O)[C@@H](CO)O[C@@H](OC(=O)[C@]23CCC(C)(C)CC2C2=CCC4[C@@]5(C)CC[C@H](O[C@@H]6O[C@H](CO[C@@H]7OC[C@H](O)[C@H](O)[C@H]7O[C@@H]7OC[C@@H](O)[C@H](O)[C@H]7O)[C@@H](O)[C@H](O)[C@H]6O)C(C)(C)C5CC[C@@]4(C)[C@]2(C)CC3)[C@@H]1OC1OC(C)C(O[C@@H]2OC[C@@H](O)[C@H](O[C@@H]3OC[C@@H](O)[C@H](O)[C@H]3O)[C@H]2O)C(O)C1O (stereo partly drawn)	.	.	11.0%[6.45 µM]	.	.	-2.4%[13.5 µM]
C[C@]12CC[C@@H]3c4ccc(OC(=O)N(CCCl)CCCl)cc4CC[C@H]3[C@@H]1CC[C@@H]2O	-8.0%	i	22.4µM*	-0.2	-11.7%	-16.1%[53.3 µM]
Cn1c(COP(=O)(NCCBr)NCCBr)cnc1[N+](=O)[O-]	.	.	22.4%	.	.	.
CCOc1ccc(CCNC(=O)c2cc3cccnc3n2Cc2cccc(C)c2)cc1OCC	.	.	9.6%	.	.	.
CCN1C[C@@]2(COC)C3[C@@H](OC)C4[C@H]1C3([C@@H]1C[C@@]3(O)[C@H](OC(=O)c5ccccc5)[C@@H]1[C@]4(OC(C)=O)[C@@H](O)[C@@H]3OC)[C@H](OC)C[C@H]2O	.	.	.	.	.	-22.7%[53.3 µM]
SMILES	HTT prom inh	GALC G270D up	NTMT1 inh	DRV1 agonist	HTT-AS promoter	FH mod
C[N@@+]1(CC2CC2)CC[C@]23c4c5ccc(O)c4O[C@H]2C(=O)CC[C@@]3(O)[C@H]1C5	.	.	-5.0%[57.5 µM]	.	.	11.1%
CN1C(=O)[C@]23CC4C(C)(C)[C@@]5(C[C@@]41CN2CC[C@@]3(C)O)C(=O)Nc1c5ccc2c1OC=CC(C)(C)O2 (stereo partly drawn)	.	.	6.8%[29.8 µM]	.	.	-1.8%[53.3 µM]
Cc1cccc(-n2nc(C)c3c2NC(=O)CSC3c2ccccc2Cl)c1 (stereo not drawn)	?	i	4.2%	63.2*	-33.5%	-15.2%
N#Cc1cc2c(nc1SCC(=O)Nc1cccc(F)c1)C1CCN2CC1	?	i	-0.3%	67.7*	-39.4%	4.8%
CCCCN1[C@@H]2CC[C@H]1CC(OC(c1ccc(F)cc1)c1ccc(F)cc1)C2 (stereo partly drawn)	.	.	-3.7%[57.5 µM]	.	.	14.2%
COc1ccc2c(c1OC)CN1CCc3cc4c(cc3C1C2)OCO4 (stereo not drawn)	-9.6%	i	-1.4%	68.5*	-1.7%	?
Cc1ccccc1Cn1cccc(C(=O)Nc2nc3ccccc3s2)c1=O	0.316µM*	i	-12.2%	0.7	-82.3%	-6.2%
O=C1OC(c2ccc(O)c(S(=O)(=O)O)c2)(c2ccc(O)c(S(=O)(=O)O)c2)c2c(Br)c(Br)c(Br)c(Br)c21	-5.0%	i	79.4µM*	-5.8	0.0%	27.6µM*
